An excerpt weighted towards active compounds, which were near 7.8% of everything screened.
VACV Venus inh: vaccinia inhibition (Venus reporter); Vaccinia virus Venus reporter expression, fluorescence; Potency, µM (titrated, usually from 36.5 µM), inactives show at the highest dose activity change, negative = inhibition, most hits filed as inhibitors; 0.46% of 330,000 active; calls by dose curve; tested in A549 cells; also: potency is read from the fitted curve at half-maximal effect; nearly all actives have a fitted effect of over 30% in size
LASV entry inh: Lassa virus entry inhibition; 1.2% of 300,000 active; Potency, µM (doses to about 37.9 µM), inactives show at the highest dose activity change, negative = inhibition, most hits filed as inhibitors; AID 540256; Lassa virus pseudotype entry inhibition, cell reporter; calls by dose curve; tested in HEK293 cells; also: potency is read from the fitted curve at half-maximal effect; nearly all actives have a fitted effect of over 50% in size
HCMV antiviral: blocks human cytomegalovirus replication; HFF cells, HCMV-luciferase reporter, 72 h; stronger effect = lower value; activity change, negative = inhibition, % at 57.5 µM; 4.5% of 410,000 active; in the data active = activity change below about -60%; inconclusive = no clear call, values can overlap the other calls; inactive = above about -39%
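Luciferase read-out from HCMV-luciferase-infected HFFs (MOI 1 PFU/cell) 72 h post infection at 37C; compounds added after 16 h cell attachment; activity normalized between buffer-only basal and Salinomycin (10uM) inhibitor controls.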
HCV inh: HCV inhibition; Potency, µM (doses to about 41.8 µM), for inactives: at the top dose activity change, negative = inhibition, actives largely listed as inhibitors; Huh7.5.1 HCVcc-Cre infection, luciferase reporter, 44 h; 3.4% of 340,000 active; active = well fitted inhibition curve with a large enough effect; inconclusive = small, poorly fitted or top-dose-only effect, or another doubt; inactive = no such curve, though single readings can be large or run the other way; also: potency is read from the fitted curve at half-maximal effect
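Seed cells (1,000/well) for 4 h; treat with compound and infect with HCVcc-Cre, moi about 0.5. Incubate 44 h, then detect luciferase activity.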
Marburg entry inh: inhibitors of Marburg virus binding or cell entry; Marburg virus pseudotyped entry inhibition, cell reporter; Potency, µM (titrated, usually from 37.8 µM), for the others: at the highest dose activity change, negative = inhibition, usual class: inhibitors; 1.8% of 300,000 active; AID 540276; calls by dose curve; tested in HEK293 cells; also: potency is read from the fitted curve at half-maximal effect
VACV mCherry inh: inhibitors of vaccinia virus infection (mCherry reporter signal) | 0.63% of 310,000 active | Potency, µM (top dose mostly 36.5 µM), for inactives: at the top dose activity change, negative = inhibition, hits mostly inhibitors | Vaccinia virus mCherry reporter infection, fluorescence; calls by dose curve; tested in A549 cells; also: potency is read from the fitted curve at half-maximal effect; nearly all actives have a fitted effect of over 35% in size
* = called active by the depositor; i = inactive; ? = inconclusive; . = not tested or not shown; ! = not active in a repeat; [ ] = remark or other dose. % is scaled to controls: 0 for no effect and ±100 for the full control effect.

SMILES	VACV Venus inh	LASV entry inh	HCMV antiviral	HCV inh	Marburg entry inh	VACV mCherry inh
COC(=O)C1=C(C)N(Cc2cccc(C(F)(F)F)c2)C(=NCc2ccc(OC)cc2)NC1c1cccc(C(F)(F)F)c1 (stereo not drawn)	.	.	-99*	.	.	.
COc1ccc(-c2noc(N3CCN(c4cccc(C)c4C)CC3)n2)cc1OC	-12%	1%[46.1 µM]	-27	.	.	-15%
CN1CCN(c2ccccc2NC(=O)c2ccc(N3CCCCC3)c([N+](=O)[O-])c2)CC1	.	.	-16	?	.	.
CCCCCCCCCn1ccc(=N)cc1	?	?	-95*	0.04µM*	?	-17%
COc1ccc(N2C(=O)CC(Sc3nnnn3-c3ccc(F)cc3)C2=O)cc1 (stereo not drawn)	-7%	?	-31	?	?	-28%
O=C(O)c1ccc2c(=O)n3cc(C(=O)c4ccccc4O)cc(Cl)c3nc2c1	.	.	-80*	9%	.	.
COc1ccc(C(=O)c2oc3ccccc3c2N)cc1	.	1%	-67*	4%	-2%	.
CC(NC(=O)c1cc(-c2ccc(Cl)cc2)on1)c1ccccc1 (stereo not drawn)	-7%	19%[46.1 µM]	7	.	8%[46.1 µM]	-15%
Cc1nnc(NC(=O)c2ccc(N3CCCC3=O)cc2)s1	-6%	6%	72	?	28%	-13%
CCOC(=O)C1=C(O)CCn2c1nc1ccccc12	.	-6%	-107*	-4%	24%	.
Oc1ccccc1Oc1ncc(Br)c(N2CCOCC2)n1	?	18%	39	-23%	-16%	-10%
CC1(C)C[C@H]2C3=CCC4[C@@]5(C)CC[C@H](O)[C@@](C)(CO)C5CC[C@@]4(C)[C@]3(C)C[C@@H](O)[C@@]2(CO)[C@@H](O)[C@@H]1O (stereo partly drawn)	-13%	.	-73*	4%	.	-8%
C[C@H](O)C#Cc1cnc2c(c1)C(=O)N([C@H](C)CO)C[C@@H](C)[C@@H](CN(C)Cc1ccc(-c3ccccc3)cc1)O2	?	.	-71*	.	.	?
O=C(NC1CC(=O)N(c2cccc(F)c2)C1)C1CC1 (stereo not drawn)	-12%	11%[46.1 µM]	7	.	.	-3%
COc1ccc(NC(=O)Cn2nnc(-c3ccccc3NS(=O)(=O)c3ccccc3)n2)cc1	-28%	?	.	-51%	8.9µM*	?
CCCCC(CC)CNC(=O)c1[nH]c(C)c(C(C)=O)c1C (stereo not drawn)	.	.	-65*	-30%	-2%	.
CCOC(=O)c1sc(NC(=O)CCN2CCN(C)CC2)c(C(=O)OCC)c1C	-10%	11µM*	?	14µM*	0%	-6%
O=[N+]([O-])c1ccc(N2CCN(S(=O)(=O)c3ccc(Cl)cc3)CC2)cc1NCc1cccnc1	-3%	0%	-29	3%	4%	-10%
Cc1ccc(S(=O)(=O)/N=C2\C(=O)c3ccccc3C([O-])=C2n2cc[n+](CCC(C)C)c2)cc1	?	-16%	.	18µM*	?	?
CCOC(=O)C1(CCOC)CCN(Cc2ccc(COC)o2)CC1	-9%	-8%	1	-6%	-3%[46.1 µM]	i
COC(=O)[C@H]1[C@H](CO)[C@H]2Cn3c(cccc3=O)[C@@H]1N2Cc1cocn1	.	.	-13	.	.	.
CCN(CC)c1ccc(NC(=O)c2sc3nc(-c4ccccc4)cn3c2C)cc1	?	?	-25	.	.	-7%
COc1ccc(Cl)cc1N1C(=O)/C(=C/c2sccc2C)N=C1SCC(=O)NC1CC1	-10%	?	52	?	10µM*	i
Cc1nc2c(c(C)c1CCC(=O)NCc1ccc(F)cc1)c(=O)n(C)c(=O)n2C	15%	-3%[46.1 µM]	6	.	15%[46.1 µM]	3%
O=C(Nc1ccc2oc(-c3cccnc3)nc2c1)c1ccc(Br)cc1	-4%	0%[46.1 µM]	-31	.	0%[46.1 µM]	-11%
SMILES	VACV Venus inh	LASV entry inh	HCMV antiviral	HCV inh	Marburg entry inh	VACV mCherry inh
CCOc1ccc(-c2nc(C(N)=O)c3c(n2)n(-c2ccc4c(c2)OCO4)c(=O)n3CC)cc1	-14%	-11%[46.1 µM]	-16	.	8%[46.1 µM]	-16%
NNC(=O)c1[nH]c2ccccc2c1-c1ccccc1	?	.	-95*	-4%	.	-13%
COC(=O)C1=C(C)N(Cc2ccccc2)C(=NCC(C)C)NC1c1cccc(C(F)(F)F)c1 (stereo not drawn)	.	?	.	.	9%[14.2 µM]	.
O=S(Cc1ccc(Br)cc1)Cc1nnc(SCc2c(F)cccc2Cl)n1-c1ccccc1 (stereo not drawn)	-29%	?	?	?	?	-12%
O=[N+]([O-])c1cccnc1N1CCN(Cc2ccc3c(c2)OCO3)CC1	-15%	0%	-16	2%	2%	-6%
O=C(c1ccc2c(c1)OCCO2)N1CCCCC1	-11%	?	-2	1%	18%	.
Cc1ccc(C)c2nc3sc(C(=O)N4CCOCC4)c(N)c3cc12	-12%	-16%[46.1 µM]	-39	?	?	-28%
Cc1ccc(NC(=O)c2c3c(nc4ccccc24)C(=O)N(C2CCCCC2)C3)cc1F	?	11%[46.1 µM]	-9	.	.	?
Cc1ccc(C(=O)Nc2ccc(Cl)cn2)cc1	-28%	?	50	?	7.3µM*	?
Cc1ccc2c(c1)Oc1ccc(NC(=O)CCl)cc1C(=O)N2	-21%	?	-88*	?	?	-27%
CCOCCCNc1nc(C(F)(F)F)nc2c1nnn2Cc1ccccc1Cl	.	.	?	11µM*	.	.
COc1cc(Nc2ncc3c(C)nc(-c4cccc(Oc5ccccc5)c4)n3n2)cc(OC)c1OC	.	3.1µM*	.	.	.	.
O=C(Nc1ccc(Br)c2cccnc12)c1cccc2ccccc12	-11%	-6%[46.1 µM]	10	.	-2%[46.1 µM]	-6%
O=C(NNC(=O)c1ccccc1Cl)c1ccc2c(=O)n3c(nc2c1)CCC3	.	.	4	20%	.	.
Cc1cc(NC(=O)COC(=O)c2ccccc2S(=O)(=O)N(C)c2ccccc2)no1	25%	2.5µM*	-101*	-12%	?	-17%
O=C(c1cc(-c2ccc3c(c2)OCO3)on1)N1CCCCC1	10%	2.8µM*	40	?	?	10%
Cc1cc(/C=N/NC(N)=S)c(C)n1-c1ccc(Br)cc1	-7%	?	11	-8%	?	-7%
FC(F)(F)C(F)(F)C(F)(F)c1nc2ccccc2[nH]1	5%	.	.	.	.	16%
O=C(NCCN1CCOCC1)c1cc2n(n1)[C@@H](C(F)(F)F)C[C@H](c1ccc(F)cc1)N2	.	.	.	.	28%	.
COc1ccc(C(C(=O)NC(C)(C)C)N(Cc2ccccc2)C(=O)CCC(=O)Nc2cc(C)on2)cc1 (stereo not drawn)	.	.	-64*	-14%	.	.
CCOc1cccc(-c2nnc3n2N=C(c2cc(OC)ccc2OC)CS3)c1	5%	-9%	16	11µM*	-7%	-8%
CCN(CC)C(=O)c1c(-c2ccccc2)c(-c2ccccc2)nn(CC)c1=O	-4%	9%[46.1 µM]	7	.	?	-2%
OC(CNCCCN1CCCCC1)COc1ccccc1 (stereo not drawn)	?	-1%	-8	10µM*	?	.
COc1cc2nc(NC3CCN(C)CC3)nc(N3CCCN(C)CC3)c2cc1OC	-27%	.	.	.	.	-11%
CS(=O)(=O)N(Cc1ccccc1)c1ccc(C(=O)N2CCN(c3cccc(Cl)c3)CC2)cc1	.	?	-29	8.9µM*	13µM*	.
